± gives the standard deviation of the averaged measurements.
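Further: viability read as CCK-8 absorbance at 450 nm in cells co-exposed to the GPX4 inhibitor RSL3, relative to a 0.01% DMSO vehicle control.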

The assay has as its system HT-1080. Kind of assay: relative cell viability with RSL3 co-treatment (fraction of control); higher = stronger protection from RSL3-induced ferroptosis (higher viability). The following applies: 10 µM.
With `C[C@H]1[C@H](C)CC[C@]2(C(=O)O)CC[C@]3(C)C(=CC[C@@H]4[C@@]5(C)C[C@@H](O)[C@H](O)[C@@](C)(CO)[C@@H]5CC[C@]43C)[C@H]12` [Asiatic Acid], the relative cell viability came to 0.58 ± 0.14.
For `CNC(=O)c1ccccc1Sc1ccc2c(/C=C/c3ccccn3)n[nH]c2c1` [Axitinib] the value was 0.63 ± 0.22.
For `CNC(=O)c1ccccc1Nc1nc(Nc2ccc(N3CCOCC3)cc2OC)ncc1Cl` the value was 0.247 ± 0.07.
For `CSc1cccc(Nc2ncc3cc(-c4c(Cl)cccc4Cl)c(=O)n(C)c3n2)c1`, the relative cell viability came to 0.683 ± 0.1.
For `CC1(C)CNc2cc(NC(=O)c3cccnc3NCc3ccncc3)ccc21` [Motesanib Diphosphate (AMG-706)] the value was 0.533 ± 0.21; for `COc1ccc(Cl)cc1NC(=O)Nc1cc(C)nc2ccccc12`, 0.71 ± 0.017.
With `CCc1cnn2c(NCc3ccc[n+]([O-])c3)cc(N3CCCC[C@H]3CCO)nc12`, the relative cell viability came to 0.61 ± 0.1.
For `CCCCCCCCCCCCc1ccc(S(=O)(=O)Nc2nncs2)cc1` the value was 0.877 ± 0.09; for `CN1CCN(Cc2ccc(-c3cnc4[nH]cc(-c5ccc6[nH]ccc6c5)c4c3)cc2)CC1`, 0.497 ± 0.04.
On to `O=c1cc(N2CCOCC2)oc2c(-c3ccccc3)cccc12`, for which the relative cell viability was 0.76 ± 0.16.
For `O=C(c1ccc(/C=C/c2n[nH]c3ccccc23)cc1)N1CCNCC1` the value was 0.773 ± 0.076; for `CC(C)(C)NS(=O)(=O)c1cncc(-c2cc(F)c3nc(N)nn3c2)c1`, 0.803 ± 0.15; for `CN(C)CCCn1cc(C2=C(c3c[nH]c4ccccc34)C(=O)NC2=O)c2ccccc21`, 0.837 ± 0.045.
As to `O=C(Cc1ccc(-c2ccc(OCCN3CCOCC3)cc2)cn1)NCc1ccccc1`, the relative cell viability came to 0.627 ± 0.16.
In the case of `Cc1[nH]c(/C=C2\C(=O)Nc3ccc(S(=O)(=O)N(C)c4cccc(Cl)c4)cc32)c(C)c1C(=O)N1CCN(C)CC1`, the relative cell viability is 0.547 ± 0.075.
